In ChEMBL document CHEMBL1961873, “Compounds: GSK PKIS; Assays: Nanosyn kinase panel” (2012) one finds inhibition data, which are given here for 34 compounds.
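Note: reported value is the mean percent inhibition of the kinase.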

In the experiment the target is Platelet-derived growth factor receptor beta (Homo sapiens) (UniProt P09619). The settings on record: at 0.1 µM.
Platelet-derived growth factor receptor beta (Homo sapiens), sequence (P09619 whole entry): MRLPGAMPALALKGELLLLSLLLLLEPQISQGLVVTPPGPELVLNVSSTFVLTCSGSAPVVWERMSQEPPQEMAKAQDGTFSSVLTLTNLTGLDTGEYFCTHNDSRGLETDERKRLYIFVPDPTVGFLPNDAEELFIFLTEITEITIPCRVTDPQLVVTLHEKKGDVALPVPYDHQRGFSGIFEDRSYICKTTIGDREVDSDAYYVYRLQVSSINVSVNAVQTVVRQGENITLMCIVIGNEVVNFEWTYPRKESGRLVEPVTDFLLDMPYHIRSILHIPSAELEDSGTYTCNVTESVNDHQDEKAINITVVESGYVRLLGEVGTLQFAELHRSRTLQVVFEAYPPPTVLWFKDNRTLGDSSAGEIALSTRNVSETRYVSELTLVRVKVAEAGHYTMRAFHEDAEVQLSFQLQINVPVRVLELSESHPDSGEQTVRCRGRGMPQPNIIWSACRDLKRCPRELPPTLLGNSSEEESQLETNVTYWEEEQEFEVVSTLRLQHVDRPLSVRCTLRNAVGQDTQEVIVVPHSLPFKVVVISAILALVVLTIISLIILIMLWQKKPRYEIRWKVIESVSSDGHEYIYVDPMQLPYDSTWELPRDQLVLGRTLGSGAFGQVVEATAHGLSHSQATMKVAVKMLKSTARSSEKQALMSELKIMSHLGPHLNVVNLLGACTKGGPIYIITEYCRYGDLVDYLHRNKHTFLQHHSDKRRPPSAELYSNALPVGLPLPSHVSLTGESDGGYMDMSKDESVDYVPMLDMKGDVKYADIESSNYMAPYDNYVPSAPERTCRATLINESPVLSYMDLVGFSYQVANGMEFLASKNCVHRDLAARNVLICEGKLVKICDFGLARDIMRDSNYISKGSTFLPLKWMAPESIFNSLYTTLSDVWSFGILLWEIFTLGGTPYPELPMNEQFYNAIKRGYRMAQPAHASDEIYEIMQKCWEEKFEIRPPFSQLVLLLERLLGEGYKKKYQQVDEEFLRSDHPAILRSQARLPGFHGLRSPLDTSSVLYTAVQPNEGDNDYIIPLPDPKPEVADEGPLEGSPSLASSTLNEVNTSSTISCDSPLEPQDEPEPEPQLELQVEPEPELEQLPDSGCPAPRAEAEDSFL
For orientation: inhibition means the relative decrease from the control value, in per cent. For the compound `O=C1NC(=O)C(c2cccc(Cl)c2)=C1Nc1ccc(Cl)c(C(=O)O)c1`, the inhibition worked out at 1.55%. The value for `CCc1cccc(CC)c1/C=C/c1cncc(C(=O)NC)c1` was 7.91%. In the case of `C/C(Nc1ccc(S(N)(=O)=O)cc1)=C1/C(=O)Nc2ccccc21` it was 9.96%. In the case of `Cc1ccc(C(=O)NC2CCC2)cc1-c1ccc(C(=O)NCC2CC2)cc1` it was -0.12%; in that of `O=C(Nc1n[nH]c2cc(-c3ccccc3)ccc12)C1CC1`, 6.45%; in that of `NS(=O)(=O)c1ccc(N/N=C2\C(=O)Nc3ccc(-c4cnco4)cc32)cc1`, 12.1%. With `COc1cc(C)c(N(C)C(=O)CN(C)C)cc1Nc1nc(Nc2cccc(F)c2C(N)=O)c2cc[nH]c2n1`, the inhibition worked out at 0.52%. Turning to `CN1CCN(CCCNc2nc3ccc(Oc4ccc(NC(=O)Nc5cc(C(F)(F)F)ccc5F)cc4)cc3[nH]2)CC1`, the inhibition is 14.1%. Take `Fc1ccc(-c2ncn(C3CCNCC3)c2-c2ccnc(Oc3ccc(F)c(F)c3)n2)cc1`: the inhibition amounted to 5.46%. The value for `Cc1ccc(C(=O)NC(C)C)cc1-c1ccc(C(=O)NCC2CC2)cc1` was 0.76%; that for `N#Cc1ccc(Oc2nccc(-c3c(-c4ccc(F)cc4)ncn3C3CCNCC3)n2)cc1` was 2.5%. On to `NC(=O)Cc1ccccc1Oc1nccc(-c2c(-c3ccc(F)cc3)ncn2C2CCNCC2)n1`, for which the inhibition came to 3.93%. In the case of `c1ccc(Oc2ccc(Nc3ncc(-c4ccccc4)o3)cc2)cc1` it was 3.82%.

For `Fc1ccc(-c2ncn(C3CCNCC3)c2-c2ccnc(Oc3ccc4c(c3)OCO4)n2)cc1`, the inhibition turned out to be 7.36%. For `COc1ccc(C2=C(N3CCc4ccccc43)C(=O)NC2=O)cc1`, the inhibition is 5.31%.

For the compound `C#Cc1cccc(Nc2ncnc3ccc(OCCCCNCCS(C)(=O)=O)cc23)c1`, the inhibition was determined as 9.53%. Consider `c1ccc(-c2n[nH]cc2-c2ccnc(-c3ccc(OCCN4CCOCC4)cc3)c2)nc1`, for which the inhibition turned out to be 16.2%.

For the compound `Cc1ccc(NC(=O)c2ccoc2)cc1-c1ccc(C(=O)NCC2CC2)cc1`, the inhibition came to 1.42%. `CCS(=O)(=O)c1ccc(OC)c(Nc2ncc(-c3cccc(-c4ccccc4F)c3)o2)c1`: the inhibition worked out at 17.1%.

Regarding `Clc1ccc(CNc2nccc(-c3cnn4ncccc34)n2)cc1`, the inhibition is 3.92%.

As to `COc1ccc2cc(-c3c(-c4ccncc4)nc(-c4ccc(S(C)(=O)=O)cc4C)n3C)ccc2c1`, the inhibition worked out at 2.38%.

For `CNC(=O)c1cncc(/C=C/c2c(C)cccc2C)c1`, the inhibition is 7.03%. The value for `CS(=O)(=O)CCNCc1cc(-c2cc3c(Nc4ccc(OCc5cccc(F)c5)c(Cl)c4)ncnc3s2)cs1` was 4.84%; that for `CCS(=O)(=O)c1ccc(OC)c(Nc2ncc(-c3ccccc3Cl)o2)c1` was 4.1%. The value for `Fc1ccc(-c2ncn(CCCN3CCOCC3)c2-c2ccncc2)cc1` was -0.37%; that for `COc1cccc(/C=N/Nc2ncnc3c2cnn3-c2cccc(OC)c2)c1` was 4.05%.

`CN(C)CCOc1ccc(-c2cc(-c3ccc4c(c3)CCC4=NO)c(-c3ccncc3)o2)cc1`: the inhibition was 2.38%. As for `NS(=O)(=O)c1ccc(Nc2cc(-c3ccc(O)c(F)c3)n[nH]2)cc1`, the inhibition was 11.8%. In the case of `NC(=O)c1cc(-c2ccc(F)cc2)cc(-c2ccncc2)c1N`, the inhibition was found to be 2.02%. As for `COc1cc2ncn(-c3cc(OCCc4ccccc4)c(C(N)=O)s3)c2cc1OC`, the inhibition was 10.8%. In the case of `O=C(Nc1n[nH]c2cc(-c3cc(F)ccc3F)ccc12)C1CC1` it was 3.6%. In the case of `COc1ccc2ncn(-c3cc(O[C@H](C)c4ccccc4Cl)c(C(N)=O)s3)c2c1` it was 5.46%; in that of `CN(C)CCCNc1nccc(-c2c(-c3ccc(F)cc3)nn3cc(C(F)(F)F)ccc23)n1`, 6.34%; in that of `O=C(Nc1n[nH]c2nc(-c3ccco3)ccc12)C1CC1`, 1.45%.
